Assay results published in the supplement of paper PMC10681739.

What was measured:
[1] = biological target: RUNX1 (UniProt Q01196); test: RUNX1 binding intensity (PBM fluorescence), RUNX1 alone (arbitrary fluorescence units); higher = stronger binding; conditions: RUNX1 concentration 2 nM; ETS1 concentration 0 nM
Description: (§1)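 Cooperative gcPBM on 36-bp genomic probes with neighbouring ETS1 and RUNX1 sites. Recombinant human RUNX1 (2 nM) was incubated alone or with ETS1 (25 nM) and detected with anti-RUNX1 antibody plus Alexa488 secondary. Values are medians over 4 replicate spots; the RUNX1+ETS1 data were normalised to the RUNX1-only data. The probes sit in constant array flanks that are not printed.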

[2] = biological target: RUNX1 (UniProt Q01196); test: RUNX1 binding intensity (PBM fluorescence) in presence of ETS1, normalised to RUNX1-only experiment (arbitrary fluorescence units); higher = stronger binding; conditions: RUNX1 concentration 2 nM; ETS1 concentration 25 nM
Description: as §1

[3] = biological target: T1, ETS1 (UniProt P14921); test: ETS1 binding intensity (PBM fluorescence) in presence of RUNX1, normalised to ETS1-only experiment (arbitrary fluorescence units); higher = stronger binding; conditions: ETS1 concentration 1 nM; RUNX1 concentration 25 nM
T1 sequence: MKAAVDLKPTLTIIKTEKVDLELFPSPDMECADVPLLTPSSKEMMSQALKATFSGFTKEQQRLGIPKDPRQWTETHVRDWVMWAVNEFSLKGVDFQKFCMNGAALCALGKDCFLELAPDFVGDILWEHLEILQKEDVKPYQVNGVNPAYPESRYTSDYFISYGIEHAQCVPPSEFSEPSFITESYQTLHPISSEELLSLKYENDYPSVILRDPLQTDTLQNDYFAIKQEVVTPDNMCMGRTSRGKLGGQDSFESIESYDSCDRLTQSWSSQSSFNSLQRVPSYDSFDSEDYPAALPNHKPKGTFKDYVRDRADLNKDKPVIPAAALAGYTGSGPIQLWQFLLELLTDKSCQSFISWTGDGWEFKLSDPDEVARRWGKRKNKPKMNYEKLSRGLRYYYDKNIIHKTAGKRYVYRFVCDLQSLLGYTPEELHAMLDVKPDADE
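Wherever RUNX1 binding intensity (PBM fluorescence) in presence of ETS1, normalised to RUNX1-only experiment is given: Full-length recombinant human ETS1 or RUNX1 bound to double-stranded 36-bp genomic probes on microarrays, detected by protein-specific primary antibody and Alexa488 secondary, spot fluorescence as median of four replicate spots.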
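Wherever RUNX1 binding intensity (PBM fluorescence), RUNX1 alone is given: Full-length recombinant human RUNX1 bound to double-stranded 36-bp genomic probes on a high-density microarray, scored as Alexa488 fluorescence per spot via anti-RUNX1 antibody, median of four replicate spots.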

Sequence of RUNX1 (Q01196 whole entry): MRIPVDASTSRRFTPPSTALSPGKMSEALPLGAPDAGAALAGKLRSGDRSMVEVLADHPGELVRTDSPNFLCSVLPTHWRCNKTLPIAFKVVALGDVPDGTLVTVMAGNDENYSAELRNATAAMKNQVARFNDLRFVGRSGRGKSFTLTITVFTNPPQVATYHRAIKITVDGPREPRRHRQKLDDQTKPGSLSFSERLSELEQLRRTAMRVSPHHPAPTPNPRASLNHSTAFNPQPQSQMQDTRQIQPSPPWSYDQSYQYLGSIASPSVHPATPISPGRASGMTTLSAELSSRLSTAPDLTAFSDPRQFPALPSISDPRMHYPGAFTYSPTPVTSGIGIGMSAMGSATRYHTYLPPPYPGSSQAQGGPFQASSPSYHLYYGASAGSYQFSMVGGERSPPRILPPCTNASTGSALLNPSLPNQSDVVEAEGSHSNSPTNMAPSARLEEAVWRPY

Sequence	RUNX1 binding intensity [1]	RUNX1 binding intensity [2]	ETS1 binding intensity [3]
GCTGTCCGTTTCCGAGATGTTAATGCGGGGTCTTGC	866	1070	
AGAGCCACATCCCGCGCAGAGGACCGCGGCGACCGG	764	927	
CCCATCCATCCGCCTCCAAAGTAACCTCAAGAATTT	2140	2490	
ACGGTGCGTTTCCCCAACTACACCGCACGTCACGGA	988	827	
GGCGGTGCACTCTGGGAAATGTGGTTTTCGCGGCGC	1090	1500	
GAAAGACAGGATGTGGGATAGATCTCAACCACCTTT	817	4740	
ATGTCAGGAAGAGGCTCAGGGCTGTGGTTTCTCTGT	979	1070	
GCCAAGGCCTTCCGCCGAGTTGGTTTTTGGGTTGTT	867	952	
GACACAAGACAGTTTCCGTCAGTGGTTAAGCCCTAA	845	1270	
TACCTAGACCCTTTCCGCCCTTACCGCGGCCAGACA	1210	1410	
AGGTTCGTGGCAGGAAAGTTTGTGGCAGCAAAGCCT	1190	1100	
AGTCGGAAGCCATCTGCCCCAACTTGCGGTCTTCAC	1070	1080	
AGCCACATCCTGGACAAAAGCTGTGGTCTAGTAACC	911	2020	
CCGCCCCCGGACGGTCACAGCACCCAAACCGCAGGC	2740	3240	
CAGAGGAAGCCCACCCCATAAAAGAACCACAGATAA	1010	864	
ACTCACACCACGGAAACTGCGGCTCGGCAGGCTGAG	808	885	
CAGGAGCAGTGTAGAGGAAGTGGTTTCCATCACGGA	862	1410	
CAAGCCAACATCCTGACAGTTTAGAAACCACAGGAG	779	1300	
AGCTCTGCCAGGAAGTGAGAACCACAGGCCTCCCCT	837	1350	
CCCAGAGCTTCCGATTGGCTCTTCTGTGGTGGCGGG	1010	1170	
TGCAGCGCATCCTGGGACGTGCGGGCGGTGCATGAG	727	923	
GGACTCTGGCAGGAAGCTGTTTGTGGTTGTCACACC	796	1150	11000
